# Data taken from the supplement of paper PMC6555819.
# Columns and labels:
# Experiment in all cases: PBM binding z-score (relative to random genomic background probes); higher = stronger binding; sequences stand for … in GC…GCGATTGACAGCGTAGAATGAAGG
# [1] = system: RARb homodimer (NR concentration 270 nM)
# How it was run: (§1)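 The probes on custom Agilent 4×180K protein-binding microarrays were double-stranded, with 34-nt variable regions bearing direct-repeat seeds, single-nucleotide variants, half-site ablations and random human genomic background sequences. Incubation lasted 1 h with ligand-free nuclear receptor dimers in PBS pH 7.4, 2% milk, 0.02% Triton X-100, 1 mM DTT, 0.2 mg/mL BSA and 0.4 mg/ml salmon testes DNA. Antibodies against each partner (one per run) detected bound dimers, and fluorescence scans were regression-normalized. Binding z-scores take the random background probes as reference.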
# [2] = system: RARg:RXRa (NR concentration 270 nM, RXRa partner concentration 90 nM)
# How it was run: as §1
# [3] = system: RARg homodimer (NR concentration 270 nM)
# How it was run: as §1
# [4] = system: RXRa DBDmut IVT, anti-RXR (DBD mutation: RXRa K156A/R161A, NR concentration 90 nM)
# How it was run: as §1
# [5] = system: RXRa homodimer (NR concentration 180 nM)
# How it was run: as §1
# [6] = system: THRa:RXRa (NR concentration 90 nM, RXRa partner concentration 90 nM)
# How it was run: as §1
# [7] = system: THRa homodimer (NR concentration 90 nM)
# How it was run: as §1
# [8] = system: VDR:RXRa (NR concentration 270 nM, RXRa partner concentration 90 nM)
# How it was run: as §1
# [9] = system: VDR homodimer (NR concentration 270 nM)
# How it was run: as §1
Sequence,PBM binding z-score [1],PBM binding z-score [2],PBM binding z-score [3],PBM binding z-score [4],PBM binding z-score [5],PBM binding z-score [6],PBM binding z-score [7],PBM binding z-score [8],PBM binding z-score [9]
CTCGAAAGGTCGTGCTCAGGTGAGTAAACCAAAC,2.84,5.23,4.05,1.99,4.99,4.08,0.933,2.99,0.941
CAAACTAGGTCACCGGAAGGTCAAAGACCGCATG,5.49,8.28,7.5,1.49,6.27,4.46,2.95,5.76,2.59
CCTAATGGGCCAAAGGTCATTGATTCCAATGCTC,4.39,5.84,5.06,1.72,7.11,3.26,0.623,4.64,1.9
CGAACTGGGTCATCCAGGACAGTGAATACATTGA,2.71,3.55,3.7,1.35,2.99,3.48,1.25,4.54,1.8
TCTCGGAGGACACGAAGTTCAGAGCTTTCCAGAG,2.07,1.17,2.04,1.08,0.47,1.72,0.372,2.63,2.38
TGACAAAGTTCAAAGGTAACGTAAGTATCCACAC,3.83,6.01,5.91,4.38,6.68,3.36,-0.0359,5.25,4.23
ATCTCTAGGTAAAAGTTCGGTGAATCCCGAGGAT,0.446,0.536,0.526,0.2,0.463,0.583,0.177,0.449,0.68
GTACCAAGGCGAATAGGTCGTTGATGAGTAGGCG,0.278,0.265,0.191,-0.465,0.543,0.0285,-0.524,-0.145,-0.0798
CTACCAAGGTGAACAAGGTCGTTGAATACTATTC,2.13,1.97,1.95,1.24,1.98,3.25,1.83,5.99,2.1
TTACCCAGGTGAAAGGTCGTTGATGCACGCCTTG,2.56,3.48,1.53,0.677,4.51,3.2,1.26,3.08,1.66
AGTCAGAGTTCACTAGGTAACGTAAGATTCAGCT,2.83,4.11,4.7,4.73,3.63,1.85,0.172,4.82,5.65
TAGCCTAGGTCATTTAGGGGCCAGTATAGAAAGC,3.12,5.9,4.36,1.98,2.63,3.47,0.467,3.03,1.63
GGAACGCGGGCAAAGTTGATAGCATCTGTCGACG,-0.251,0.143,0.259,0.0126,0.126,-0.6,-1.04,-0.564,-0.471
CCGACTGGGGCAAGGGTACCATAACGCACAGCCA,0.569,0.349,0.692,-1.52,0.269,-0.0335,-0.368,-0.346,-0.448
TTACCAAGTTGAAAGGTCGTTGATGCACGCCTTG,2.1,2.9,1.34,1.31,4.21,1.92,-0.189,2.65,1.58
ATCTCTAGGTAAGACTCACTTCAGTGAAGAACGC,-0.0357,-0.204,0.301,0.173,-0.184,0.282,0.429,0.175,-0.111
CAAACTAGGTCAAGGTCAAAGTTGGTTTGTGCCA,5.15,6.1,6.67,3.1,6.01,4.39,3.85,5.16,4.14
ATCGAAAGGTCGACAAGGTGAGTATACACCGTTT,3.01,4.25,3.99,0.788,4.36,3.65,0.513,4.61,0.835

Sequence,PBM binding z-score [1],PBM binding z-score [2],PBM binding z-score [3],PBM binding z-score [4],PBM binding z-score [5],PBM binding z-score [6],PBM binding z-score [7],PBM binding z-score [8],PBM binding z-score [9]
CAAACTAGGTCACCGGAAGGTCAAAGTCCGCATG,5.88,8.43,7.82,2.05,6.69,4.6,2.95,6.25,3.43
AGTCAAAGTTCAGGACGAGGTAACGTGAAGCACG,1.95,4.86,4.39,2.8,3.03,3.97,1.65,3.16,1.62
CGTCCAAGGTCATAGGAGCTCAGTGAAGACAGAT,3.58,5.66,5.78,3.96,5.68,4.03,2.37,4.11,2.47
CCAGACAGGTGAAAGGTATCTCAGTCTGGTACGC,0.311,0.551,0.554,0.109,0.972,0.0736,-0.151,0.0976,-0.194
CCTAGCAGGCCTGGGTCACTCAAGCATTTCGCTT,1.69,1.25,0.967,-0.144,0.958,1.48,0.229,0.546,-0.269
TCTTGTAGATCAAAGGTTAGGAAAGCCGAAGCCT,0.876,0.902,0.458,0.579,2.08,0.654,-0.709,0.697,-0.493
GGGACGAGGGCAAAGTTGATAGCATCTGTCGACG,1.44,2.17,1.98,2.35,1.9,1.52,0.0608,1.47,1.85
CAAACTAGGTTAAGGTCAAAGTCGGTTTGTGCCA,4.49,5.11,4.99,2.74,5.29,4.54,5.29,4.8,4.48
GGAACGAGGACATTCGAGTTGATAGCATGGCGAT,-0.261,0.285,0.773,2.25,0.11,2.2,0.823,0.922,1.65
CGAACTAGGTCAAGGACAGTGATTCTCCGCACGC,3.36,3.83,4.62,1.49,2.77,3.42,2.19,1.48,0.466
ACGGACAGGTGAGTGAAGGTAACTCAGCTGGACG,0.226,0.31,0.674,-0.495,0.344,1.69,-0.483,-0.381,-0.502
ATCTCTACGTAAAGATAGTTCAGTGAATGCAAAT,0.65,0.0953,0.572,0.102,0.153,0.0897,-0.716,0.567,0.535
TAGCCTAGTTCATTGGGCCAGTATAGTACGCATC,0.671,0.573,1.01,2.8,0.243,0.192,-0.374,1.17,2.72
TCATATAGGTAAACAGGTGAAAGTCCGTAAGTTA,0.747,0.484,0.254,1.68,1.04,0.795,0.578,1.27,0.358
GTACCAAGGTGAATAGGTCGTCGATGAGTAGGCG,2.07,2.91,1.67,-0.36,2.1,2.11,0.363,0.97,-0.13
ACTTACGGGTGAACGAGGTTATAGCACGCGTATA,1.2,1.47,0.987,0.294,2.06,2.39,0.511,5.33,1.01
AGCACGAGGGCACGCTGAGTTGATAGCAGAGTAG,1.33,1.97,2.42,1.87,1.52,2.05,0.103,2.17,0.992
CAAACTAGGTCAAAGAGGTCAAAGTCCGTGCGTA,5.27,6.66,6.81,3.24,7.15,4.4,2.33,7.75,6.65
